Several values for one entry are separate records, joined by “and”; a condition that tells them apart may be missing. Identical values can stand only once. The panel holds about 83,000 compounds, 20% with a hit somewhere; the sample as a whole holds those more often.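 Note: values are percent growth. 100 is the growth of untreated cells, values between 100 and 0 indicate rising inhibition; between -100 and 0 indicates cell death.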 Activity calls are given as the source filed them. Where a SMILES comes first, the peptide text is derived from it.
Each compound was assayed on A549/ATCC NSCLC (assay: NCI-60 one-dose screen, 48 h (100 = growth as untreated, 0 = no growth, -100 = all killed)). Settings: 10 µM unless noted.
Protocol: Growth inhibition of the A549/ATCC human Non-Small Cell Lung tumor cell line is measured as a screen for anti-cancer activity. Cells are grown in 96 well plates and exposed to the test compound for 48 hours. Compounds are tested at a single concentration, which is 10^-5 M for most compounds. The reported endpoint is percent growth (GI% or GIPRCNT), where numbers from 0 - 100% represent growth inhibition, and numbers from -100% - 0 represent cell death. For example, a value of 40 represents 60% growth inhibition. A value of 0 means no net growth occurred over the course of the experiment. A value of -40 indicates 40% of cells at the beginning of the experiment died by the end of the experiment. A value of -100 means all cells are dead at the end of the experiment.
NCI-60 Human Tumor Cell Lines Screen was performed using the standard one-dose NCI protocol, which is described in more detail at https://dtp.cancer.gov/discovery_development/nci-60/default.htm.
Compounds with GIPRCNT values below 10 were considered active. Activity score was based on GIPRCNT using the following formula: […]
Score is 0 for GIPRCNT values of 100 or above, 50 for GIPRCNT values of 0, and 100 for GIPRCNT values of -100.
In the case of `CC(C)(O)C(=O)O`, the growth was 102% (inactive).
In the case of `CN(C)CC1CCCCCC(CN(C)C)C1=O` (stereo not given), the growth was 106% (inactive).
In the case of `O=C(/C=C/c1ccccc1)c1ccccc1`, the growth was 96.3% (inactive).
`CC[C@H](CC[C@@H](C)[C@H]1CC[C@H]2[C@@H]3CC=C4C[C@@H](O)CC[C@]4(C)[C@H]3CC[C@]12C)C(C)C` was tested, and the growth was 102% (inactive).
With `COc1cc(C(O)C2C(=O)OCC2C2(c3ccc4c(c3)OCO4)SCCCS2)cc(OC)c1OC` (stereo not given) the growth was 97.1% (inactive).
For `CCCCCCCCCCNC(=O)CI`, the growth was 95.1% (inactive).
For `O=C1C=C(Nc2ccccc2)c2ccccc2C1=O`, the growth was 6.95% (active) and 93.7% (inactive).
In the case of `Nc1ccc2c(O)cc(S(=O)(=O)O)cc2c1`, the growth was 105% (inactive) and 92.1% (inactive).
In the case of `O=C(CO)C(O)C(O)C(O)C(O)CO` (stereo not given), the growth was 97.5% (inactive) and 96.1% (inactive).
In the case of `CC(=O)NCC(=O)c1ccc([N+](=O)[O-])cc1`, the growth was 101% (inactive).
For `O=C(O)CCCl`, the growth was 104% (inactive).
For `Cl`, the growth was 103% (inactive).
In the case of `COc1ccc(N/C=C/C2=[N+](C)c3ccccc3C2(C)C)c(OC)c1`, the growth was 92.9% (inactive).
In the case of `Nc1nc(N)c2[nH]cnc2n1`, the growth was 80.2% (inactive).
For `c1ccc(-c2nc3ccccc3s2)cc1`, the growth was 105% (inactive).
`CC(C)NC(=O)N/C=C(\C#N)C(N)=O` was tested, and the growth was 111% (inactive).
`NC(Cc1ccccc1)C(=O)NC(Cc1ccccc1)C(=O)O` (stereo not drawn) (H-Phe-Phe-OH; configuration not given here) was tested, and the growth was 90.2% (inactive) and 101% (inactive).
For `Cc1ccc(S(=O)(=O)c2ccccc2)cc1`, the growth was 41.7% (inactive).
With `Cc1cc(-c2ccc(N=Nc3ccc4c(S(=O)(=O)O)cc(S(=O)(=O)O)c(N)c4c3O)c(C)c2)ccc1N=Nc1ccc2c(S(=O)(=O)O)cc(S(=O)(=O)O)c(N)c2c1O` the growth was 92.7% (inactive).
In the case of `ClCCOCCOc1ccc(C2CCCCC2)cc1`, the growth was 86.6% (inactive).
In the case of `Cc1cc(-c2cc(C)c(O)c(C)c2)cc(C)c1O`, the growth was 90.2% (inactive).
`OCC1OC(O)C(O)C(O)C1O` (stereo not given) was tested, and the growth was 108% (inactive).
In the case of `CCCCNc1ccc(Nc2ccccc2)cc1`, the growth was 70.1% (inactive).
`COc1ccc2cc1Oc1ccc(cc1)C[C@H]1c3cc(c(OC)cc3CCN1C)Oc1c(OC)c(OC)cc3c1[C@H](C2)N(C)CC3` was tested, and the growth was 39.6% (inactive).
For `O=C(Cc1ccccc1)c1ccc(O)c(Cl)c1`, the growth was 96.4% (inactive).
For `CC1=C/C(O)CC(=O)Cc2nc(co2)C(=O)N2CCC=C2C(=O)OC(C(C)C)C(C)/C=C\C(=O)NC/C=C\1` (stereo not given), the growth was 83% (inactive).
In the case of `CCCCCCCCCCCCCCCCC(C(=O)O)C(O)(CC(=O)O)C(=O)O` (stereo not given), the growth was 106% (inactive) and 12.6% (inactive).
For `O=c1n(CC2CO2)c(=O)n(CC2CO2)c(=O)n1CC1CO1` (stereo not given), the growth was 44.3% (inactive).
`CN1CNC(=O)NC1` was tested, and the growth was 110% (inactive) and 93.8% (inactive).
`O=c1[nH]cnc2c1ncn2C1OC(CO)C(O)C1O` (stereo not given) was tested, and the growth was 112% (inactive) and 102% (inactive) and 107% (inactive).
`CC1CCC2(OC1)OC1CC3C4CC=C5CC(O)CCC5(C)C4CCC3(C)C1C2C` (stereo not given) was tested, and the growth was 27.3% (inactive).
For `Oc1ccc(Cc2ccccc2Cl)c(O)c1`, the growth was 98.8% (inactive).
For `O=C1OC(C(O)C(O)CO)C(O)=C1O` (stereo not given), the growth was 104% (inactive) and 74.9% (inactive).
With `N#CC(C#N)N=Nc1cc(Cl)ccc1Cl` the growth was 98.4% (inactive).
With `N#CC(C#N)N=Nc1ccc(Cl)cc1` the growth was 105% (inactive).
In the case of `C#CCOC(=O)Nc1ccccc1`, the growth was 97.4% (inactive).
For `OCCN1CCCCCCC1`, the growth was 99% (inactive).
In the case of `NC(=O)NCCCC(N)C(=O)O` (stereo not given), the growth was 104% (inactive).
With `O=C1CSC2=NCCN12` the growth was 92.9% (inactive) and 113% (inactive).
`CC1(C)COC(=S)N1` was tested, and the growth was 104% (inactive).
